# Experimental data reported in PubChem BioAssay AID651815 (National Center for Advancing Translational Sciences (NCATS), 2012).
# The whole screen tested about 2,100 compounds, of which about 1,100 (52%) were called active. Another 29% or so got no clear call; they are omitted. Calls follow the shape of the dose curve; as a rule, active = well fitted inhibition curve with a large enough effect; inconclusive = small, poorly fitted or top-dose-only effect; inactive = no such curve, though single readings can be large or run the other way. So high a share suggests a set chosen from earlier hits. This is one part of the list.
# Molecular target: DNA dC->dU-editing enzyme APOBEC-3F (Homo sapiens) (UniProt Q8IUX4)
# Assay: qHTS for inhibitors of Vif-A3F interactions: Cherry picks counterscreen; also: nearly all actives have a fitted effect of over 65% in size
# Settings: HeLa A3F-eYFP/Vif cells, eYFP fluorescence, 24 h; series mostly up to 46.1 µM
# From the text: The recent discovery and characterization of host restriction factors, which provide a potent defense to invading retroviruses, has provided new targets for antiviral drug development. APOBEC3G (A3G) and APOBEC3F (A3F) are potent cytidine deaminases that block HIV-1 replication; HIV-1 expresses the Vif protein, which counteracts A3G and A3F by binding to them and inducing their proteasomal degradation. The Vif-A3G and Vif-A3F interactions provide two potential targets for development of small molecules which can interfere with the ability of Vif to degrade A3G or A3F. […] To identify inhibitors that can interfere with Vif mediated degradation of A3G and A3F, we have developed Hela cell lines that stably express A3G or A3F tagged with eYFP at the C-terminal end (A3G-eYFP or A3F-eYFP, respectively) and Vif. In the absence of an inhibitor, Vif induces degradation of A3G-eYFP and A3F-eYFP, and the cells are not fluorescent. In the presence of an inhibitor, it is expected that Vif will be unable to degrade A3G-eYFP and/or A3F-eYFP, resulting in an increase in yellow fluorescence. In this counterscreen assay, Vif A3F was screened against the cherry picks ordered from the MLSMR. NIH Chemical Genomics Center [NCGC] NIH Molecular Libraries Probe Centers Network [MLPCN] MLPCN Grant: MH093245 Assay Submitter (PI): Vinay Pathak, National Cancer Institute
# A3F-Vif cells were harvested from T225 flask and resuspended in phenol free OPTI-MEM medium with 5% FBS. Then 5 uL of 140,000 cells/mL resuspended cells was dispensed into each well of low base Aurora COC 1,536-well plates (black walled, clear bottom) using a Multidrop Combi dispenser. After overnight culture at 37 deg C with 5% CO2, a total of 23 nL of compounds at 5 selected concentrations from the NPC or positive control (2 mM stock of MG132) in DMSO was transferred to each well of the assay plate using a pintool (Kalypsys, San Diego, CA), and the plates were further incubated at 37 deg C with 5% CO2 for 24 hours. After that, the plates were measured on Acumen Explorer (TTP Lab Tech). The fluorescence was detected by 488 nm/Ex and […].
# Potency is read from the fitted curve at half-maximal effect.
# Chain of DNA dC->dU-editing enzyme APOBEC-3F (Homo sapiens) (Q8IUX4 whole entry, looked up): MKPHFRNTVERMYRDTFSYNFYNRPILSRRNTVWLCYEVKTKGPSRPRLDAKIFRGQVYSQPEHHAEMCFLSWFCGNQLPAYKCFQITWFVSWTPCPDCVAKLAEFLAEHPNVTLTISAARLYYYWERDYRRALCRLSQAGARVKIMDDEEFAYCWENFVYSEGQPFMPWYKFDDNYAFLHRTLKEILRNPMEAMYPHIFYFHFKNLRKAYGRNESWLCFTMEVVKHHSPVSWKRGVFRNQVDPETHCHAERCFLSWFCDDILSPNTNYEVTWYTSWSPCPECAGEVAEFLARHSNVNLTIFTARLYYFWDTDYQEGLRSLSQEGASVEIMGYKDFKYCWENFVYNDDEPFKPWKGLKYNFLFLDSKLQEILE
row,Structure (SMILES),Potency
1,O=C1NC(=O)N(c2ccc3c(c2)OCO3)C(=O)/C1=C\c1ccc(N2CCCCC2)o1,18.4 µM (active)
2,CCCCn1c(O)c(/C=C2/C=CC=N2)c(=O)[nH]c1=O,12.5 µM (active)
3,Cc1cc(/C=C2\C(=O)NC(=O)N(c3ccc(Br)cc3)C2=O)c(C)n1C,inactive
4,COc1ccc(-n2c(/C=C/c3ccc(O)c(OC)c3)nc3ccccc3c2=O)cc1,16.4 µM (active)
5,O=Cc1c(C(=O)O)n(Cc2ccc(Cl)cc2)c2ccccc12,13 µM (active)
6,Cn1cccc1/C=C1\C(=O)NC(=O)N(Cc2ccccc2Cl)C1=O,13 µM (active)
7,CCS(=O)(=O)N1N=C(c2cccc(NS(C)(=O)=O)c2)CC1c1ccccc1 (configuration not stated),23.1 µM (active)
8,CC(=O)Nc1cccc(-c2ccnc3c2CC(C(=O)NCc2ccco2)O3)c1 (configuration not stated),4.44 µM (active)
9,COc1cccc(C2=CC(c3cc(Br)ccc3F)n3nnnc3N2)c1 (configuration not stated),1.46 µM (active)
10,CC(=O)OC1C2(CC3N4C(=O)C5(CO)SSC4(CC31O)C(=O)N5C)OC(C)C(C)(C)C2=O (configuration not stated),3.53 µM (active)
11,CCN(CC)c1ccc(/C=C2\C(=O)NC(=S)N(c3ccc(OC)cc3OC)C2=O)o1,23.1 µM (active)
12,COc1ccc(-c2ccc(OC)c(OC)c2OC)cc1,3.96 µM (active)
13,O=c1[nH]c(=O)n(Cc2ccccc2Cl)c(O)c1/C=C1/C=CC=N1,18.4 µM (active)
14,Cc1ccccc1-n1c(/C=C/c2ccc(N(C)C)cc2)nc2ccccc2c1=O,4.11 µM (active)
15,CN(C)c1ccc(/C=C/C=C2/C(=O)NC(=O)N(c3ccccc3)C2=O)cc1,23.1 µM (active)
16,Cc1cccc(-n2c(O)c(/C=C/C=Nc3ccccc3)c(=O)[nH]c2=O)c1,4.61 µM (active)
17,O=[N+]([O-])c1ccc(N2CCOCC2)c2c1no[n+]2[O-],15.8 µM (active)
18,COc1ccc(-n2cnc3cc(C(=O)N4CCC5(CC4)OCCO5)ccc32)cc1,17.7 µM (active)
19,CN1C(=O)/C(=C/c2ccc(N3CCCCCC3)o2)C(=O)NC1=S,4.44 µM (active)
20,CC(=O)O[C@@]12CO[C@@H]1C[C@H](OC1OCC(O)C(O)C1O)[C@@]1(C)C(=O)[C@H](O)C3=C(C)[C@@H](OC(=O)[C@H](O)[C@@H](NC(=O)c4ccccc4)c4ccccc4)C[C@@](O)([C@@H](OC(=O)c4ccccc4)C12)C3(C)C (some centres not stated),4.44 µM (active)
21,CN1/C(=C\C=C2C(=O)NC(=O)NC2=O)C(C)(C)c2ccccc21,4.11 µM (active)

row,Structure (SMILES),Potency
1,CC(C)c1ccc(N2C(=O)NC(=O)/C(=C/C=C/c3ccco3)C2=O)cc1,14 µM (active)
2,O=c1c2ccccc2nc(/C=C/c2ccc([N+](=O)[O-])o2)n1-c1ccc(O)cc1,11.2 µM (active)
3,COCCCNC(=O)c1c(NC(=O)c2ccco2)n(Cc2ccccc2)c2nc3ccccc3nc12,inactive
4,CCOc1ccc(CNC(=O)c2cccc(Nc3nc4ccccc4n4nnnc34)c2)cc1OC,16.4 µM (active)
5,Cc1cccc(-n2c(/C=C/c3ccc([N+](=O)[O-])o3)nc3ccccc3c2=O)c1,8.2 µM (active)
6,O=C1NC(=S)SC1=Cc1ccc(N(CCCl)CCCl)cc1,17.7 µM (active)
7,Cc1c(Cl)cccc1NC(=O)c1oc2ccc(S(=O)(=O)N3CCC4(CC3)OCCO4)cc2c1C,16.4 µM (active)
8,O=C1NC(=O)N(Cc2ccc(F)cc2)C(=O)/C1=C\C=C\c1ccco1,23.1 µM (active)
9,Cc1ccc(N2C(=O)NC(=O)/C(=C\C=C\c3ccco3)C2=O)cc1C,5.8 µM (active)
10,C=CCn1c(O)c(C(C)=Nc2ccc(N(CC)CC)cc2)c(=O)[nH]c1=O,11.2 µM (active)
11,Cc1cc(N2CCCC2)ccc1C=C(C#N)C#N,20.6 µM (active)
12,CN(C)c1ccc(C(=O)c2ccc(N(C)C)cc2)cc1,0.994 µM (active)
13,CN1C(=O)C(=Cc2ccc(N3CCOCC3)o2)C(=O)N(C)C1=S,8.2 µM (active)
14,O=C1NC(=O)N(c2ccc3c(c2)OCO3)C(=O)/C1=C/c1ccc(N2CCCCC2)o1,20.6 µM (active)
15,Nc1ccc2c3c(cccc13)-c1ccccc1-2,4.61 µM (active)
16,CCCCn1c(O)c(C(=O)/C=C/c2c[nH]c3ccccc23)c(=O)[nH]c1=O,17.7 µM (active)
17,CN1C(=O)C(=Cc2ccc(N3CCOCC3)o2)C(=O)N(C)C1=O,6.51 µM (active)
18,Cc1cc(N(CCCl)CCCl)ccc1C=Cc1ccncn1,16.4 µM (active)
19,CN1CCN(c2ccc(/C=C3\C(=O)NC(=S)N(c4cccc(Br)c4)C3=O)o2)CC1,23.1 µM (active)
20,O=c1[nH]c(CN2CC=C(c3ccccc3)CC2)nc2scc(-c3ccccc3)c12,18.4 µM (active)
21,COc1ccccc1-n1c(/C=C/c2ccc(O)cc2)nc2ccccc2c1=O,inactive

row,Structure (SMILES),Potency
1,COC(=O)C1=C(C)N(Cc2ccco2)C(=O)/C1=C\c1ccc(N(C)C)cc1,6.51 µM (active)
2,Cc1cccc(CN2CCCC(C(=O)c3cccc(OC(C)C)c3)C2)n1 (configuration not stated),inactive
3,CC/C(=N\NC(=O)c1ccccc1O)c1c(O)n(Cc2ccccc2)c(=O)[nH]c1=O,18.4 µM (active)
4,CCN(CC)c1ccc(N=Cc2c(O)n(Cc3ccccc3)c(=O)[nH]c2=O)cc1,20.6 µM (active)
5,CCN(CC)c1ccc(N=Cc2c(O)n(CCC3=CCCCC3)c(=O)[nH]c2=O)cc1,16.4 µM (active)
6,CC1=CC(=Cc2sc3ccccc3[n+]2C)C=C(C)O1,10.3 µM (active)
7,CCCCNC(=O)/C(C#N)=c1\s/c(=C\c2ccccc2OC(F)F)c(=O)n1CCCOC,9.2 µM (active)
8,CC(C)c1ccc(N2C(=O)NC(=O)/C(=C\C=C\c3ccco3)C2=O)cc1,17.7 µM (active)
9,CCN(CC)c1ccc2c(cc1=O)[C@@H](NC)CCc1cc(OC)c(OC)c(OC)c1-2,1.4 µM (active)
10,COc1cc(C2C(C#N)=C(N)Oc3cc(O)ccc32)cc(OC)c1OC (configuration not stated),3.53 µM (active)
11,NC(=Nc1ccccc1)NN=Cc1c[nH]c2ccccc12,3.14 µM (active)
12,COCCCn1c(=O)/c(=C\c2ccccc2OC(F)F)s/c1=C(/C#N)C(=O)NCCOC,18.4 µM (active)
13,N#CC1=C(N)Oc2c(c(=O)sc3ccccc23)C1c1cccnc1 (configuration not stated),3.14 µM (active)
14,CN1C(=O)/C(=C\c2ccc(N3CCCCC3)o2)C(=O)NC1=S,17.7 µM (active)
15,CCC(C)N1C(=O)/C(=C\c2ccc(N3CCCCCC3)cc2)C(=O)NC1=S (configuration not stated),inactive
16,CCN(CC)c1ccc(C=C2C(=O)N(C)C(=S)N(C)C2=O)o1,0.314 µM (active)
17,CCN(CC)c1ccc(/C=C2\C(=O)NC(=S)N(C)C2=O)o1,0.559 µM (active)
18,CN1C(=O)C(=Cc2ccc(N3CCCCC3)o2)C(=O)N(C)C1=S,3.66 µM (active)
19,C=C1C(=O)OC2C1CCC(C)C1(O)C=CC(=O)C21C (configuration not stated),5.59 µM (active)
20,Cc1cccc(-n2c(/C=C/c3c(C)[nH]c4ccccc34)nc3ccccc3c2=O)c1,18.4 µM (active)
